# Source: PubChem BioAssay (NCATS)
# Results filed as inconclusive are left out. Calls of active or inactive are those of the source. Unless noted, the call rests on the fitted dose curve.
# Experiments:
# [1] = qHTS drug screen for cell cycle checkpoint inhibitors in PARPi-resistant BRCA-mutant ovarian cancer cell lines. (AID 1963452); conditions: PEO1/OlaR viability, CellTiter-Glo luminescence, 96 h, stronger effect = lower value
# In short: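 PEO1, PEO4 and PEO1/OlaR ovarian cancer cells, 600 per well, exposed 96 h at 37C to a dilution series. Viability read by CellTiter-Glo luminescence, normalized to DMSO and empty wells; activity summarized as Z-AUC.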
# [2] = qHTS for identification of novel therapeutic agents for treatment of microphthalmiaassociated transcription factor (MiT) renal cell carcinoma (RCC) (AID 1963991); conditions: CellTiter-Glo, 48 h, stronger effect = lower value
# In short: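 Viability of three TFE3-fusion renal carcinoma lines measured by CellTiter-Glo after 48 h treatment with each of 1912 compounds at 11 concentrations. Responses scaled between DMSO (100%) and empty wells (0%) before curve fitting.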
# [3] = Dual reporter qHTS for agonist of Pregnane X Receptor (hPXR) against the NCATS DSHEA and TCM libraries: Fluorescence readout (AID 1920058; active means well fitted curve in the direction sought with a large enough effect; an effect the other way counts as inactive or inconclusive; further: 0% is about no effect); conditions: PXR dual reporter cells; series mostly up to 40 µM
# In short: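 HepG2 hPXR-Luc, 2000 cells/well, 5 h attach; cpds ~24 h, 37 °C/5% CO2; CellTiter-Fluor 1 h; fluor. Ex/Em 405/540 nm = viability.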
# [4] = target: Nuclear receptor subfamily 1 group I member 2 (Homo sapiens) (UniProt O75469); experiment: Dual reporter qHTS for agonist of Pregnane X Receptor (hPXR) against the NCATS DSHEA and TCM libraries: Luminescence readout (AID 1920059; active means well fitted curve in the direction sought with a large enough effect; an effect the other way counts as inactive or inconclusive; further: 0% is about no effect); conditions: hPXR dual reporter cells, luciferase luminescence agonist; series mostly up to 40 µM
# Nuclear receptor subfamily 1 group I member 2 (Homo sapiens), sequence (O75469 whole entry, looked up): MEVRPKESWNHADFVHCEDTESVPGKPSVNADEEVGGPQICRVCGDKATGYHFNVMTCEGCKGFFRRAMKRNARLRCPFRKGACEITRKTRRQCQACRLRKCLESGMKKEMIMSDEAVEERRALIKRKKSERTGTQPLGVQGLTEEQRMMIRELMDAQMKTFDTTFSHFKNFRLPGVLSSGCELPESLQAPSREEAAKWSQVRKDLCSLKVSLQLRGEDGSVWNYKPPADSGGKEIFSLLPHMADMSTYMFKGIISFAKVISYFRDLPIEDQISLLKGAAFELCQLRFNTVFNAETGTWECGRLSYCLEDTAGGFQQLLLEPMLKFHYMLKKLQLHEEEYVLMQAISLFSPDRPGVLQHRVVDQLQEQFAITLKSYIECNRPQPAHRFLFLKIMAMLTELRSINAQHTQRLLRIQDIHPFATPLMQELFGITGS
# Source text: Assay Development and Screening Technology Laboratory (ADST)
# National Center for Advancing Translational Sciences (NCATS), Rockville, MD
# National Institute of Health (NIH), Bethesda, Maryland
# Dietary Supplements and Natural Products have minor oversight of their safety and efficacy. We assembled a collection of Dietary Supplements and Natural Products (DSNP) as well as Traditional Chinese Medicinal (TCM) Plant extracts, which were screened against an in vitro panel of assays, including a liver cytochrome p450 enzyme panel, CAR/PXR signaling pathways, and P-gp transporter assays, to assess their activity. This pipeline facilitated the interrogation of Natural Product-Drug Interaction (NaPDI) through prominent metabolizing pathways. In addition, we compared the activity profiles of the DSNP/TCM substances with those of an approved drug collection. Many of the approved drugs have well-annotated mechanisms of action (MOA) while the MOAs for most of the DSNP and TCM samples remain unknown. Based on the premise that compounds with similar activity profiles tend to share similar targets or MOA, we clustered the library activity profiles to identify overlap with the NCATS Pharmaceutical Collection to predict the MOAs of the DSNP/TCM substances. Overall, we highlight four significant bioactivity profiles (measured by p-values) as examples of this prediction. To assess broad cytotoxicity, we employed screening against a HepG2 cell line. In addition, transporter-mediated drug interactions are utilized in the characterization of DDIs using a P-glycoprotein (P-gp) assays. To profile potential P-gp activity, a differential cell viability was measured against two cell lines: a parental KB-3-1 human cervical adenocarcinoma cell line and the drug-resistant subline KB-8-5-11 that overexpresses P-gp.
# To this end, we profiled both collections for potential CAR and/or PXR activity, employing a previously published 1536-well qHTS assay.
# [1] […]
# 8; Read; Fluorescence; ViewLux plate reader. […]
# 11; Read; Luminescence; ViewLux plate reader. […]
# [5] = target: Nuclear receptor subfamily 1 group I member 2 (Homo sapiens) (UniProt O75469); experiment: Dual reporter qHTS for antagonist of Pregnane X Receptor (hPXR) against the NCATS DSHEA and TCM libraries: Luminescence Readout (AID 1920060; active means well fitted curve in the direction sought with a large enough effect; an effect the other way counts as inactive or inconclusive; further: 0% is about no effect); conditions: hPXR dual reporter cells, luciferase luminescence, antagonist mode; series mostly up to 40 µM
# In short: (§1)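 Rifampicin-stimulated (2 uM final) hPXR-luciferase HepG2 cells were treated for 24 h with DSNP/TCM substances. Viability came from CellTiter-Fluor fluorescence, reporter activity from ONE-Glo luminescence.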
# [6] = Dual reporter qHTS for antagonist of Pregnane X Receptor (hPXR) against the NCATS DSHEA and TCM libraries: Fluorescence Readout (AID 1920061; active means well fitted curve in the direction sought with a large enough effect; an effect the other way counts as inactive or inconclusive; further: 0% is about no effect); conditions: PXR dual reporter cells, antagonist mode; series mostly up to 40 µM
# In short: as §1
# [7] = measured here: PEO1 parental Z-AUC
# [8] = TFE3-RCC UOK109 viability, measured here: UOK109 Z-AUC
# [9] = TFE3-RCC viability, measured here: UOK124 Z-AUC
# [10] = TFE3-RCC viability, measured here: UOK145 Z-AUC
smiles,measurement,setting,value
CCC(=O)O[C@]1(C(=O)SCF)[C@H](C)C[C@H]2[C@@H]3C[C@H](F)C4=CC(=O)C=C[C@]4(C)[C@@]3(F)[C@@H](O)C[C@@]21C,Z-AUC,[1],-1.29 (inactive)
same,Z-AUC,[1]; [7],-0.0288
same,Z-AUC,[1]; measured here: PEO4 Z-AUC,-0.807
Cc1ccc(S(=O)(=O)N[C@@H](Cc2ccccc2)C(=O)CCl)cc1,Z-AUC,[1],1.05 (inactive)
same,Z-AUC,[1]; [7],1.44
same,Z-AUC,[1]; measured here: PEO4 Z-AUC,1.24
O=C(O)c1ccc(-n2nc(-c3ccccc3O)nc2-c2ccccc2O)cc1,Z-AUC,[1],0.434 (inactive)
same,Z-AUC,[1]; [7],-0.254
same,Z-AUC,[1]; measured here: PEO4 Z-AUC,-0.47
CC(C)C1CCC(C(=O)N[C@H](Cc2ccccc2)C(=O)O)CC1 (some centres undefined),Z-AUC,[1],1.31 (inactive)
same,Z-AUC,[1]; [7],1.43
same,Z-AUC,[1]; measured here: PEO4 Z-AUC,0.601
same,z-score,[2]; [8],0.399
same,z-score,[2]; [9],0.0648
same,z-score,[2]; [10],0.384
CC(C)(C)C(=O)OCOP(=O)(COCCn1cnc2c(N)ncnc21)OCOC(=O)C(C)(C)C,Z-AUC,[1],0.383 (inactive)
same,Z-AUC,[1]; [7],0.013
same,Z-AUC,[1]; measured here: PEO4 Z-AUC,-0.0203
Clc1ccccc1CN1CCc2sccc2C1,Z-AUC,[1],0.114 (inactive)
same,Z-AUC,[1]; [7],0.0683
same,Z-AUC,[1]; measured here: PEO4 Z-AUC,0.329
same,z-score,[2]; [8],0.71
same,z-score,[2]; [9],0.609
same,z-score,[2]; [10],0.692
COC(=O)Nc1nc2ccc(S(=O)c3ccccc3)cc2[nH]1 (centres undefined),Z-AUC,[1],0.889 (inactive)
same,Z-AUC,[1]; [7],0.292
same,Z-AUC,[1]; measured here: PEO4 Z-AUC,0.543
O=C(O)CCn1c2c(c3ccccc31)C[C@H](NS(=O)(=O)c1ccc(F)cc1)CC2,Z-AUC,[1],0.321 (inactive)
same,Z-AUC,[1]; [7],0.0173
same,Z-AUC,[1]; measured here: PEO4 Z-AUC,0.558
same,z-score,[2]; [8],0.68
same,z-score,[2]; [9],0.798
same,z-score,[2]; [10],0.766
CCCCS(=N)(=O)CCC(N)C(=O)O (centres undefined),Z-AUC,[1],-0.0852 (inactive)
same,Z-AUC,[1]; [7],0.0714
same,Z-AUC,[1]; measured here: PEO4 Z-AUC,0.126
same,z-score,[2]; [8],0.217
same,z-score,[2]; [9],0.527
same,z-score,[2]; [10],0.0952
CCCCc1oc2ccc(NS(C)(=O)=O)cc2c1C(=O)c1ccc(OCCCN(CCCC)CCCC)cc1,Z-AUC,[1],0.47 (inactive)
same,Z-AUC,[1]; [7],-0.173
same,Z-AUC,[1]; measured here: PEO4 Z-AUC,-0.237
O=C(O)c1cccnc1,outcome,[3],inactive
same,outcome,[4],inactive
same,outcome,[5],inactive
same,outcome,[6],inactive
same,Z-AUC,[1],0.136 (inactive)
same,Z-AUC,[1]; [7],-0.782
same,Z-AUC,[1]; measured here: PEO4 Z-AUC,-0.146
same,z-score,[2]; [8],0.704
same,z-score,[2]; [9],0.528
same,z-score,[2]; [10],0.253
C[C@@H](CN1CC(=O)NC(=O)C1)N1CC(=O)NC(=O)C1,Z-AUC,[1],1.24 (inactive)
same,Z-AUC,[1]; [7],1.43
same,Z-AUC,[1]; measured here: PEO4 Z-AUC,0.873
O=C(O)CSCC(=O)NC1CCSC1=O (centres undefined),Z-AUC,[1],-0.00872 (inactive)
same,Z-AUC,[1]; [7],0.644
same,Z-AUC,[1]; measured here: PEO4 Z-AUC,0.13
same,z-score,[2]; [8],0.815
same,z-score,[2]; [9],0.223
same,z-score,[2]; [10],1.5
CC(=O)CC(c1ccccc1)c1c(O)c2ccccc2oc1=O (centres undefined),Z-AUC,[1],1.13 (inactive)
same,Z-AUC,[1]; [7],1.51
same,Z-AUC,[1]; measured here: PEO4 Z-AUC,1.67
same,z-score,[2]; [8],0.83
same,z-score,[2]; [9],0.655
same,z-score,[2]; [10],0.641
NC1(c2ccc(-c3nc4ccn5c(=O)[nH]nc5c4cc3-c3ccccc3)cc2)CCC1,Z-AUC,[1],0.493 (inactive)
same,Z-AUC,[1]; [7],0.0138
same,Z-AUC,[1]; measured here: PEO4 Z-AUC,-0.184
NC(=O)c1cccc(N)c1,Z-AUC,[1],1.42 (inactive)
same,Z-AUC,[1]; [7],1.33
same,Z-AUC,[1]; measured here: PEO4 Z-AUC,0.943
COc1cc2ncnc(Nc3cccc(Cl)c3)c2cc1OC,Z-AUC,[1],0.0605 (inactive)
same,Z-AUC,[1]; [7],0.96
same,Z-AUC,[1]; measured here: PEO4 Z-AUC,0.239
CCCOc1ccc(C(=O)OCCN(CC)CC)cc1N,Z-AUC,[1],1.6 (inactive)
same,Z-AUC,[1]; [7],1
same,Z-AUC,[1]; measured here: PEO4 Z-AUC,0.987
